According to PubChem BioAssay AID1159580 (chemical genetic matrix, 2015):
Where “and” joins values, the source holds several entries; their conditions need not be identical. Equal values may be shown once. The campaign covered roughly 5,500 compounds. About 2,000 (36%) were called active. Inconclusive results (about 18%) are left out. Rule as the data show it: active = normalized growth mostly below about 0.91 (no sharp cut-off); inconclusive = no clear call, values can overlap the other calls; inactive = mostly above about 0.92. This is one part of the list.

Assay: chemical genetic growth profiling, strain panel (AID 1159580);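 also: tested at 20 µM; growth read once vehicle control cultures reached saturation at 30 °C; 1 = growth at the plate median or of vehicle wells; lower values mean less growth of the strain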
Details: growth OD

Measured: normalized growth

O=C1NC(O)=NC1(c1ccccc1)c1ccccc1
inactive: S. cerevisiae deletion strains, locus YJR075W, strain HOC1, hits give low values 1.01 | S. cerevisiae deletion strains, locus YKL009W, strain mrt4, hits give low values 1.01 | S. cerevisiae deletion strains, locus YKL068W, hits give low values 1.02 | S. cerevisiae deletion strains, locus YKL085W, strain MDH1 (second series), hits give low values 1 | S. cerevisiae deletion strains, locus YKL085W, strain MDH1, hits give low values 1 | S. cerevisiae deletion strains, locus YKL160W, strain elf1, hits give low values 1.03 | S. cerevisiae deletion strains, locus YKL190W, strain CNB1, hits give low values 1.01 | S. cerevisiae deletion strains, locus YKR001C, strain vps1, hits give low values 1.01 | S. cerevisiae deletion strains, locus YKR026C, strain gcn3, hits give low values 1.02 | S. cerevisiae deletion strains, locus YKR091W, strain srl3, hits give low values 1.02 | S. cerevisiae deletion strains, locus YLL001W, strain dnm1, hits give low values 1.02 | S. cerevisiae deletion strains, locus YLL026W, hits give low values 1.01 | S. cerevisiae deletion strains, locus YLL041C, strain sdh2, hits give low values 1.01 | S. cerevisiae deletion strains, locus YLR027C, strain aat2, hits give low values 1.02 | S. cerevisiae deletion strains, locus YLR039C, strain RIC1, hits give low values 0.995 | S. cerevisiae deletion strains, locus YLR058C, strain SHM2, hits give low values 1.01 | S. cerevisiae deletion strains, locus YLR102C, strain apc9, hits give low values 1.02 | S. cerevisiae deletion strains, locus YLR113W, strain HOG1, hits give low values 1.01 | S. cerevisiae deletion strains, locus YLR221C, strain rsa3, hits give low values 1.03 | S. cerevisiae deletion strains, locus YLR258W, strain gsy2, hits give low values 1.03 | S. cerevisiae deletion strains, locus YLR262C, strain YPT6 (second series), hits give low values 1.05 | S. cerevisiae deletion strains, locus YLR262C, strain YPT6, hits give low values 1.03 | S. cerevisiae deletion strains, locus YLR268W, strain sec22, hits give low values 1.05 | S. cerevisiae deletion strains, locus YLR320W, strain mms22, hits give low values 1.03 | S. cerevisiae deletion strains, locus YLR330W, strain CHS5, hits give low values 1.01 | S. cerevisiae deletion strains, locus YLR342W, strain FKS1 (second series), hits give low values 0.985 | S. cerevisiae deletion strains, locus YLR342W, strain FKS1, hits give low values 1.02 | S. cerevisiae deletion strains, locus YLR357W, strain rsc2, hits give low values 1.01 | S. cerevisiae deletion strains, locus YLR370C, strain arc18, hits give low values 1.01 | S. cerevisiae deletion strains, locus YLR371W, strain rom2, hits give low values 1.02 | S. cerevisiae deletion strains, locus YLR384C, strain iki3, hits give low values 1.01 | S. cerevisiae deletion strains, locus YLR418C, strain cdc73, hits give low values 1 | S. cerevisiae deletion strains, locus YML016C, strain PPZ1, hits give low values 1.01 | S. cerevisiae deletion strains, locus YML032C, strain rad52, hits give low values 1.03 | S. cerevisiae deletion strains, locus YML120C, strain ndi1, hits give low values 1.02 | S. cerevisiae deletion strains, locus YML124C, strain tub3, hits give low values 1.01 | S. cerevisiae deletion strains, locus YMR058W, strain fet3, hits give low values 1.01 | S. cerevisiae deletion strains, locus YMR078C, strain ctf18, hits give low values 1.02 | S. cerevisiae deletion strains, locus YMR125W, strain sto1, hits give low values 1.02 | S. cerevisiae deletion strains, locus YMR129W, hits give low values 1.02 | S. cerevisiae deletion strains, locus YMR205C, strain PFK2, hits give low values 1.04 | S. cerevisiae deletion strains, locus YMR223W, strain ubp8, hits give low values 0.991 | S. cerevisiae deletion strains, locus YMR231W, strain pep5, hits give low values 1.02 | S. cerevisiae deletion strains, locus YMR263W, strain SAP30, hits give low values 1.01 | S. cerevisiae deletion strains, locus YMR307W, strain GAS1, hits give low values 0.906 | S. cerevisiae deletion strains, locus YNL067W, strain RPL9B, hits give low values 1.01 | S. cerevisiae deletion strains, locus YNL071W, strain lat1, hits give low values 1.02 | S. cerevisiae deletion strains, locus YNL128W, strain TEP1, hits give low values 1.01 | S. cerevisiae deletion strains, locus YNL153C, strain GIM3, hits give low values 1.01 and 0.985 | S. cerevisiae deletion strains, locus YNL175C, strain NOP13, hits give low values 0.974 | S. cerevisiae deletion strains, locus YNL183C, strain NPR1, hits give low values 0.954 | S. cerevisiae deletion strains, locus YNL197C, strain WHI3, hits give low values 0.983 | S. cerevisiae deletion strains, locus YNL209W, strain ssb2, hits give low values 1.02 | S. cerevisiae deletion strains, locus YNL224C, strain SQS1, hits give low values 0.984 | S. cerevisiae deletion strains, locus YNL233W, strain BNI4, hits give low values 1.01 | S. cerevisiae deletion strains, locus YNL248C, strain rpa49, hits give low values 1.01 | S. cerevisiae deletion strains, locus YNL250W, strain rad50, hits give low values 1.02 | S. cerevisiae deletion strains, locus YNL271C, strain bni1, hits give low values 1.02 | S. cerevisiae deletion strains, locus YNL298W, strain CLA4, hits give low values 1.01 | S. cerevisiae deletion strains, locus YNL307C, strain MCK1, hits give low values 1.02 | S. cerevisiae deletion strains, locus YNL322C, strain KRE1 (second series), hits give low values 1.01 | S. cerevisiae deletion strains, locus YNL322C, strain KRE1, hits give low values 1.01 and 0.973 | S. cerevisiae deletion strains, locus YNR049C, strain mso1, hits give low values 1.01 | S. cerevisiae deletion strains, locus YNR052C, strain pop2, hits give low values 1.01 | S. cerevisiae deletion strains, locus YOL006C, strain TOP1, hits give low values 1.01 | S. cerevisiae deletion strains, locus YOL012C, strain htz1 1.06 | S. cerevisiae deletion strains, locus YOL147C, strain pex11, hits give low values 1.01 | S. cerevisiae deletion strains, locus YOR001W, strain rrp6, hits give low values 1 | S. cerevisiae deletion strains, locus YOR061W, strain CKA2, hits give low values 1 | S. cerevisiae deletion strains, locus YOR069W, strain VPS5, hits give low values 1.01 | S. cerevisiae deletion strains, locus YOR070C, strain gyp1, hits give low values 1.01 | S. cerevisiae deletion strains, locus YOR080W, strain dia2, hits give low values 1.01 | S. cerevisiae deletion strains, locus YOR083W, strain WHI5 (second series), hits give low values 0.98 | S. cerevisiae deletion strains, locus YOR083W, strain WHI5, hits give low values 1.03 | S. cerevisiae deletion strains, locus YOR106W, strain vam3, hits give low values 1.02 | S. cerevisiae deletion strains, locus YOR136W, strain idh2, hits give low values 1.01 | S. cerevisiae deletion strains, locus YOR144C, strain elg1, hits give low values 1.01 | S. cerevisiae deletion strains, locus YOR184W, strain ser1, hits give low values 1.02 | S. cerevisiae deletion strains, locus YOR231W, strain MKK1, hits give low values 0.985 | S. cerevisiae deletion strains, locus YOR265W, strain rbl2, hits give low values 1.01 | S. cerevisiae deletion strains, locus YOR270C, strain vph1, hits give low values 1.03 | S. cerevisiae deletion strains, locus YOR290C, strain snf2, hits give low values 1.03 | S. cerevisiae deletion strains, locus YOR316C, strain cot1, hits give low values 1.02 | S. cerevisiae deletion strains, locus YPL051W, strain arl3, hits give low values 1 | S. cerevisiae deletion strains, locus YPL055C, strain LGE1, hits give low values 1.01 and 0.95 | S. cerevisiae deletion strains, locus YPL078C, strain atp4, hits give low values 1.01 | S. cerevisiae deletion strains, locus YPL106C, strain sse1, hits give low values 1.03 | S. cerevisiae deletion strains, locus YPL240C, strain hsp82, hits give low values 1.02 | S. cerevisiae deletion strains, locus YPL241C, strain CIN2, hits give low values 1 | S. cerevisiae deletion strains, locus YPL256C, strain CLN2, hits give low values 0.982 | S. cerevisiae deletion strains, locus YPR119W, strain clb2, hits give low values 1.02 | S. cerevisiae deletion strains, locus YPR141C, strain kar3, hits give low values 1.01 | S. cerevisiae deletion strains, locus YPR163C, strain tif3, hits give low values 1.02 | S. cerevisiae deletion strains, locus YPR167C, strain met16, hits give low values 1.02 | S. cerevisiae deletion strains, strain wtn01, hits give low values 1.03 | S. cerevisiae strains, strain wild type, hits give low values 1.01
